PLK1 PBD inh: qHTS for Inhibitors of PLK1-PDB (polo-like kinase 1 - polo-box domain): Primary Screen; Serine/threonine-protein kinase PLK1 (Homo sapiens), P53350; Plk1 PBD binding of FITC phosphopeptide, fluorescence polarization; Potency, µM, for inactives: max response, negative = inhibition, usual class: inhibitors; hit rate 2.8% among 360,000; AID 720504, 2013; note: potency is the fitted concentration of half-maximal effect; series mostly up to about 57 µM; nearly all actives have a fitted effect of over 65% in size
Target sequence (P53350 whole entry, looked up, the tested form may be a part): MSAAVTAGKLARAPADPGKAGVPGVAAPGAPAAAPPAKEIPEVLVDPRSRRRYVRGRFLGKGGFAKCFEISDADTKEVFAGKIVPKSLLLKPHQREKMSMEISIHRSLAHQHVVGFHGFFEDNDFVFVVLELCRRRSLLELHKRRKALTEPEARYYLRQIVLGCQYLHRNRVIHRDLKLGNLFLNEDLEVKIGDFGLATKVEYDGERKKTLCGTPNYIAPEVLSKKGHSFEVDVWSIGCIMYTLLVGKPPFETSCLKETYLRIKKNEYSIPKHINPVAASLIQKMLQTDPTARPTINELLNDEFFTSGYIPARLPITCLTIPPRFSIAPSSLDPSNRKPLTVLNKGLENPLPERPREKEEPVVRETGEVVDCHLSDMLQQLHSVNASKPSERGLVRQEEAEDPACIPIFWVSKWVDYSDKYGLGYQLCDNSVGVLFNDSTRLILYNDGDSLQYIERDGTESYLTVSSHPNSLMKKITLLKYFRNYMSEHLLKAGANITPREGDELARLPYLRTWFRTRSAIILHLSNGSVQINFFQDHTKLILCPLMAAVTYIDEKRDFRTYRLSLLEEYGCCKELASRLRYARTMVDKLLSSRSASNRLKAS
G9a block: qHTS Assay for Inhibitors of Histone Lysine Methyltransferase G9a; G9a H3K9 monomethylation, AlphaScreen, 2 h; Potency, µM (series often up to 102 µM), without a hit: at the highest dose activity, negative = inhibition, actives largely listed as inhibitors; hit rate 8.8% among 350,000; note: potency is the fitted concentration of half-maximal effect; nearly all actives have a fitted effect of over 75% in size
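Compounds were preincubated with 20 nM G9a for 15 min, after which biotinylated H3K9 peptide (500 nM) and SAM (20 uM) started a 2 h room-temperature reaction. Monomethylated product was quantified by antibody-based AlphaScreen chemiluminescence.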
MmCpn inh: Inhibitors of TCP-1 ring complex (TRiC) of Methanococcus maripaludis (MmCpn): qHTS. Chaperonin Mm-Cpn (Methanococcus maripaludis). purified Mm-Cpn ATPase, ADP Transcreener TR-FRET. Potency, µM (titrated, usually from 76.9 µM), inactives show at the top dose activity, negative = inhibition, most hits filed as inhibitors. hit rate 0.031% among 330,000. AID 504842, 2011; note: potency is the fitted concentration of half-maximal effect; nearly all actives have a fitted effect of over 80% in size
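Quantitative HTS used 25 nM Mm-CPN and 10 uM ATP in magnesium/KCl Tris buffer, pH 7.4, with 1 mM DTT. Hydrolysis ran 30 min at 37°C; ADP was read by HTRF.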
VDR inhibitor: Inhibitors of the vitamin D receptor (VDR): qHTS; Vitamin D3 receptor (Homo sapiens), P11473; VDR-SRC2-3 peptide fluorescence polarization, 2 h; Potency, µM, without a hit: max response, negative = inhibition, hits mostly inhibitors; AID 504847, 2011; hit rate 0.93% among 400,000; note: potency is the fitted concentration of half-maximal effect
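Compounds are added to VDR with labelled SRC2-3 coactivator peptide and held 2 h at room temperature. Inhibition of the VDR–peptide interaction is then read as a change in fluorescence polarization.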
CCT chaperon mod: High-Throughput Screening for Modulators of Cytosolic Chaperonin Activity; purified chaperonin ATPase assay, HTRF ADP detection, 30 min; activity change, % (test concentration not listed), hits read low; hit rate 0.3% among 360,000; in the data active = activity change below about -30%
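First, chaperonin was dispensed at 40 nM or 20 nM final depending on batch activity. Next, compounds were pinned at 76 uM and ATP added at 10 uM. After 30 min at 37 °C, ADP detection reagents ran 30 min at ambient temperature.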
Sfp PPTase inh: qHTS Assay for Inhibitors of Bacillus subtilis Sfp phosphopantetheinyl transferase (PPTase); 4'-phosphopantetheinyl transferase ffp (Bacillus subtilis), Q9F4F7; Biochemical Sfp PPTase activity, qHTS; Potency, µM, for inactives: largest response in the series, negative = inhibition, most hits filed as inhibitors; hit rate 3.5% among 310,000; AID 1490, 2009;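 note: the enzyme is Sfp with the accession as filed and its product quenches rhodamine fluorescence; potency is the fitted concentration of half-maximal effect; 0% = enzyme reaction without inhibitor and -100% = no enzyme wells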
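Compounds were incubated with enzyme (final 15 nM) for 15 min at room temperature before substrate addition started the reaction. Fluorescence at 525 nm excitation, 598 nm emission was recorded immediately and after 30 minutes.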
The depositor's hits bear a star; ? = inconclusive; . = no result given; [ ] = another dose, or the depositor's remark. In the library only some 10% were active in any assay of this set; here they are far more common. Unless noted, calls come from the whole dose curve; as a rule, active = well fitted curve in the direction sought with a large enough effect; inconclusive = small, poorly fitted or top-dose-only effect, or another doubt; inactive = no such curve, though single readings can be large; an effect the other way counts as inactive or inconclusive. Unless noted, % is set by controls: 0 for no effect and ±100 for the full control effect.

SMILES | PLK1 PBD inh | G9a block | MmCpn inh | VDR inhibitor | CCT chaperon mod | Sfp PPTase inh
Cc1ccc2nc(SCC(=O)Nc3ccc(C)c([N+](=O)[O-])c3)[nH]c2c1 | -3% | 11µM* | -2% | -10% | -1 | 1%
COc1ccc(OC)c(CN2CCN(Cc3cc(OC)c(OC)c(OC)c3)CC2)c1 | 5% | -9%[0.501 µM] | 0% | 10% | 0 | -16%
O=C(O)Cn1cc(/C=N/NC(=O)c2cc3cc(Br)ccc3o2)c2ccccc21 | -2% | -35% | -4% | 14% | 2 | -19%
CCc1nnc(NC(=O)C2Cc3ccccc3CN2S(=O)(=O)c2ccc(C)cc2)s1 (stereo unspecified) | -15% | 40µM* | -1% | -5% | -3 | -1%
CCCN1CNc2c(c(=O)[nH]c(=S)n2CCc2cc(OC)ccc2OC)C1 | . | . | . | -13% | . | .
CCC(c1nnnn1CCOC)N1CCN(c2nc3ccccc3s2)CC1 (stereo unspecified) | -3% | ? | 2% | 4% | -2 | 9%
O=S(=O)([N-]c1nc2ccccc2nc1-[n+]1ccccc1)c1ccccc1 | 6% | -2% | -4% | -17% | -4 | 9%
O=C1NC(=O)/C(=C/c2ccc3c(c2)OC(F)(F)O3)S1 | . | 55%[59 µM] | . | ? | . | .
C/C=C/c1ccc(OCCNCc2ccccc2)c(OC)c1 | -23% | ? | 1% | -23% | 0 | 3%
Cc1nn(C(=O)COc2ccc(Cl)cc2)c(C)c1Sc1ccccc1 | . | -21%[59 µM] | . | 17% | . | .
Cc1cccc(CNC(=O)CN2CC(C)Sc3ccccc32)c1 (stereo unspecified) | . | -34%[59 µM] | . | 3% | . | .
COc1ccc(-c2cnc(SCC(=O)Nc3cc(C)on3)n2Cc2ccco2)cc1 | -4% | ? | -3% | -13% | 1 | 8%
CCC(=O)NC(/C=C/c1ccccc1)c1cc([N+](=O)[O-])c2cccnc2c1O (stereo unspecified) | . | 3.2µM* | 3% | . | . | 4%
O=C(O)c1cccc(-n2cccc2/C=C2/SC(=O)N(CC(=O)N3CCCC3)C2=O)c1 | ? | 45µM* | 1% | 8% | -1 | -10%
COc1ccc(C(c2nnnn2Cc2ccccc2)N2CCN(c3nc4ccccc4s3)CC2)cc1OC (stereo unspecified) | -1% | 20µM* | -8% | 12% | 0 | ?
O=C(CSC1=NC(=O)C(Cc2ccccc2)C(=O)N1)Nc1ncccn1 (stereo unspecified) | . | 79µM* | 1% | . | . | -5%
N#C/C(=C/c1cccc(O)c1)C(=O)NCc1ccc(Cl)cc1 | -23% | 1% | 1% | ? | 0 | 1%
O=C(/C=C/c1ccco1)NCc1ccco1 | -5% | 50µM* | -4% | 8% | 0 | -25%
O=C(Cc1ccccc1)NC1(O)C(=O)c2ccccc2C1=O | -15% | ? | -2% | 35µM* | -7 | 6%
COc1ccc(OCC(=O)Nc2ccccc2C(=O)OCc2cc(=O)n3nc(C)sc3n2)cc1 | . | 21%[59 µM] | . | 12% | . | .
CCN(C(=O)CN1c2ccccc2CC1C)c1c(N)n(Cc2ccccc2)c(=O)[nH]c1=O (stereo unspecified) | -4% | -2% | 3% | 15% | 1 | 13%
CCCCCCCCSc1nnc2[nH]c(=O)cc(N)n12 | 3.4µM* | -9% | -1% | ? | 2 | 5%
Cc1ccc(NC(=O)CNc2ccc(OC(C)C)cc2)cc1 | -7% | 0.79µM* | 0% | -2% | -2 | -2%
O=C(NN1C(=O)c2ccccc2NC1c1ccco1)c1ccccc1 (stereo unspecified) | -10% | 25%[59 µM] | -2% | 3% | 1 | 9%
CCOc1ccc(NS(=O)(=O)c2ccc(NC(=O)N3CCCC3)cc2)cc1 | . | 9%[59 µM] | . | -7% | . | .
SMILES | PLK1 PBD inh | G9a block | MmCpn inh | VDR inhibitor | CCT chaperon mod | Sfp PPTase inh
COc1ccc(CNC(=O)CCc2c(C)c3cc4c(C)c(C)oc4cc3oc2=O)cc1OC | . | 4%[59 µM] | . | -1% | . | .
Cc1ccccc1OCC(=O)N/N=C1\CC(=O)CC(C)(C)C1 | -13% | 23% | 2% | 21% | 0 | 3%
Cc1nn(CCC(=O)O)c2nc(-c3cccnc3)cc(C(F)(F)F)c12 | -3% | ? | -2% | 7% | 1 | 13%
c1ccc(-c2cc(-c3ccccc3)c3c(n2)-c2ccccc2OC3)cc1 | . | 26%[59 µM] | . | 3% | . | .
COC(=O)CCCCCCCCCC[N+]1(C)CCCCC1 | -4% | 16µM* | 0% | -9% | 0 | 1%
Cn1c(=O)c2sccc2n2c(CCC(=O)NCc3ccc(F)cc3)nnc12 | . | -5%[59 µM] | . | ? | . | .
CCN1CCN(c2ccc(S(=O)(=O)N3CCOCC3)cc2NC(=O)CC(C)C)CC1 | 4% | 0%[12.7 µM] | 0% | -6% | -3 | .
CCN(CC)c1ccc(/C=N\N2CCN(Cc3ccc(C)cc3)CC2)cc1 | -5% | 7.1µM* | 0% | 2% | 2 | -1%
CCOC(=O)N1CCN(C(=O)CCCn2c(=S)[nH]c3ccccc3c2=O)CC1 | -13% | ? | . | -1% | 1 | ?
CCN(c1ccc(NC(=O)CN2C(=O)NC3(CCOc4ccccc43)C2=O)cc1)C(C)C (stereo unspecified) | 2% | 3.2µM* | 1% | 2% | -1 | 3%
O=C(O)Cc1cc2ccccc2nc1C(=O)O | . | . | . | 5% | . | 79µM*
COc1ccc(Cl)cc1NS(=O)(=O)c1cc(-c2cc(C)no2)ccc1C | . | -2%[59 µM] | . | 14% | . | .
COc1cc2[nH]c(=O)n(Cc3ccc(C(=O)NCCCN4CCC(C)CC4)cc3)c(=O)c2cc1OC | -5% | 1% | 0% | 1% | -1 | 5%
CN(CC(=O)Nc1ccc(F)cc1)CC(=O)N1CCc2ccccc21 | 5% | 56µM* | 1% | 1% | 2 | .
CCN(CCN(C)C)C(=O)Cn1ncc2c([nH]c3ccc(C)cc32)c1=O | . | -20%[59 µM] | . | -2% | . | .
CN(C)S(=O)(=O)N1CCC(Oc2ccc(C(=O)NC3CCCCC3)cc2)CC1 | -13% | ? | 0% | 1% | -1 | 4%
Cc1ccc(-c2nc3c(c(=O)c4ccccc4n3C)c(=O)n2Cc2ccco2)cc1 | -16% | . | 0% | -16% | -1 | 4µM*
CC(C)[C@@H]1NC(=O)c2cc([N+](=O)[O-])cc(I)c2NCC[C@@H](C(N)=O)NC(=O)[C@H](CO)NC1=O | . | 13µM* | -6% | . | . | -1%
CCOC(=O)c1cnn(-c2cc(Oc3ccccc3C)ncn2)c1N | 2% | 11%[12.7 µM] | 1% | 7% | -4 | 50µM*
CCOC(=O)c1ccc(NC(=O)C2CCN(C(=O)c3ccc(OC)c(OC)c3)CC2)cc1 | -9% | 3%[59 µM] | 1% | 12% | 0 | 17%
NC(N)=NS(=O)(=O)c1ccc(NC(=S)NC(=O)c2ccc3c(c2)OCO3)cc1 | 24µM* | 45µM* | -15% | 1% | 1 | ?
